High-throughput results as filed in PubChem.
Hits are enriched below; roughly 3.4% of the tested compounds scored in any of these assays.
HSF1 inh = HSF1 inhibition. activity change, negative = inhibition, % at 7.5 µM (by protocol). NIH3T3-HGL HSE-luciferase, MG132-induced, luminescence 8 h; hits give low values. actives 0.77% (n = 300,000);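 active means more than half of replicate wells show activity change below -50%, luminescence cut by over half; inconclusive means some wells, but at most half, below -50%; inactive means no replicate well below -50%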;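 further: luciferase reports HSF-1 transcriptional activity via heat shock element; 0% = median of DMSO wells and -100% = zero luminescence signal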
esBAF inh = blocks esBAF chromatin remodeling in mouse ES cells | Bmi1-luciferase knock-in reporter, 24 h; 100% = twice the neutral-well signal | reporter increase, % at 12.5 µM | actives 2% (n = 350,000); in the data active means activation above about 40%; inconclusive means no clear call, values can overlap the other calls;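 further: 0% = median of the plate's neutral control wells and 100% = double that signal; a rise in the Bmi1 reporter signal indicates esBAF inhibition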
Vif inh = HIV Vif inhibition; HEK293T cells, Vif self-association by quenched fluorescence, imaging, 24 h; AID 602346; actives 0.35% (n = 340,000); inhibition, % at 7.49 µM; in the data active means inhibition above about 50%, passing the limit was not always enough; inconclusive means no clear call, values can overlap the other calls; inactive means below about 31%
HSF1 activator = increases HSF-1 driven luciferase reporter signal. NIH3T3-HGL HSF-1 luciferase reporter, MG132, 8 h; 100% = twice DMSO control signal. activation, % at 9 µM. actives 1.7% (n = 300,000). AID 504408;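 active means mean replicate activation of at least 50% with a set share of replicates each reaching 50%; inconclusive means only one of those two conditions met; inactive means mean below 50% and too few replicates reaching it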;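 further: 0% = median of the neutral control wells and 100% = twice that signal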
Numbers without * were called inactive; ? = inconclusive; · = no result given.

SMILES | HSF1 inh | esBAF inh | Vif inh | HSF1 activator
c1ccc(SCc2nc(-c3cccnc3)no2)cc1 | 38 | 13 | -4 | 47
O=C1CC(c2ccccc2)CC(O)=C1C=Nc1ccccc1 (centres undefined) | 68 | · | 6 | 119*
C[C@@H]1CN([C@@H](C)CO)C(=O)Cc2cc(NS(=O)(=O)c3ccc(F)cc3)ccc2O[C@@H]1CN(C)Cc1ccc(Oc2ccccc2)cc1 | · | -6 | · | ·
CO[C@@H]1CN(C)C(=O)c2ccc(NC(=O)NC(C)C)cc2OC[C@H](C)N(Cc2ccccc2)C[C@@H]1C | · | 1 | · | ·
COc1ccccc1S(=O)(=O)N1CC[C@@H]2[C@H](CO)Nc3ccc(-c4cccc(C#N)c4)cc3[C@@H]21 | · | -1 | · | ·
CC(C)Sc1nc2ccccc2[nH]1 | -7 | · | -1 | -4
CC1(C)C2CC[C@]3(C)C(CC=C4[C@@H]5C[C@@](C)(CO)[C@@H](O)C[C@]5(C(=O)O)CC[C@]43C)[C@@]2(C)CC[C@@H]1O (some centres undefined) | 7 | -3 | 67* | 7
Cc1nn(C)cc1CN(C)Cc1ccc(OCC(O)CN2CCCCC2)cc1 (centres undefined) | -8 | · | 64* | 1
Cc1nc2ccc(NC(=S)NCc3ccccc3)cc2nc1C | 8 | 41* | -10 | 20
CCS(=O)(=O)N1CCN(C(=O)c2ccccc2)CC1 | -86* | 5 | -1 | -88
C[C@@H](NC(=O)C[C@H]1C[C@@H]2c3cc(NC(=O)NC4CCCC4)ccc3O[C@@H]2[C@@H](CO)O1)c1ccccc1 | · | 3 | · | ·
CCOC(=O)c1cc(-c2ccccc2)sc1N | 8 | · | -1 | 9
C/C(=N\Nc1cccc(C(=O)O)c1)c1ccc(Cl)s1 | -2 | 73* | 0 | 0
COc1ccccc1NC(=O)N[C@@H]1CC[C@@H](CCNC(=O)Cc2ccccn2)O[C@H]1CO | · | -1 | · | ·
COc1ccc2cc(C[C@@H]3CC[C@@H](CO)O3)ccc2c1 | · | 67* | -5 | ·
O=C(C[C@H]1C[C@H]2c3cc(NS(=O)(=O)c4ccc(F)cc4)ccc3O[C@H]2[C@@H](CO)O1)NC1CCCCC1 | · | 12 | · | ·
O=C(Nc1ccc(N2CCN(C(=O)c3ccco3)CC2)cc1)c1ccc([N+](=O)[O-])cc1Cl | 1 | -1 | -9 | -12
COc1ccc(NC(=O)Nc2ccc3c(c2)C(=O)N([C@@H](C)CO)C[C@@H](C)[C@H](CN(C)Cc2ccncc2)OCCCC[C@H](C)O3)cc1 | · | -6 | · | ·
O=C(c1cn(-c2ccccc2)nc1-c1ccccc1)N1CCOCC1 | 0 | 6 | 13 | 4
N/C(=N/OC(=O)c1cccc([N+](=O)[O-])c1)c1cccc([N+](=O)[O-])c1 | 6 | · | -4 | 16
C[C@H](O)C#Cc1ccc([C@H]2[C@H](CO)N3CCCCN(C(=O)c4ccc5c(c4)OCO5)C[C@@H]23)cc1 | · | 3 | · | ·
Cn1c(SCC(=O)NCc2cccs2)nnc1-c1cccs1 | -8 | · | · | 2
COc1ccc2nc3sc(C(=O)NCCN4CCc5ccccc5C4)cc3cc2c1 | 8 | 89* | -8 | 3
O=C(NCC[C@H]1CC[C@H](NC(=O)C2CCCCC2)[C@H](CO)O1)Nc1ccc(Cl)cc1 | · | 9 | · | ·
NCCc1nnc(SCc2ccc(F)cc2)o1 | 40 | -3 | 13 | 64*
SMILES | HSF1 inh | esBAF inh | Vif inh | HSF1 activator
CNc1ncc(C(=O)c2ccc(Cl)c(Cl)c2)s1 | 26 | 77* | -1 | 33
CCCCOCCCN1CC(=O)N2[C@@H](Cc3c([nH]c4ccccc34)C2(C)C)C1=O | 29 | 2 | -17 | 70*
CCC(=O)N(C)C[C@H]1Oc2ncc(-c3ccccc3C)cc2C(=O)N([C@H](C)CO)C[C@H]1C | · | -4 | · | ·
O=C(Nc1cccnc1Cl)c1cc2c(s1)-c1ccccc1OC2 | 14 | 46* | -3 | 13
O=C(NCC1CCCO1)c1ccc(COc2ccccc2)cc1 (centres undefined) | 6 | 49* | -6 | -9
O=C1CC(c2ccco2)CC(O)=C1C=Nc1cc(Cl)ccc1O (centres undefined) | 45 | 11 | 6 | 69*
CCOC(=O)c1c(C)[nH]c(C(=O)COC(=O)c2cccnc2Cl)c1C | · | 65* | -9 | ·
COCC(=O)Nc1ccc2c(c1)C(=O)N(C)C[C@H](OC)[C@H](C)CN(C(=O)CC1CC1)[C@H](C)CO2 | · | -1 | · | ·
C[C@H]1CN([C@@H](C)CO)C(=O)c2cc(NS(=O)(=O)c3ccc(F)cc3)ccc2O[C@H]1CN(C)CC1CCCCC1 | · | -1 | · | ·
S=c1[nH]nc(COc2ccccc2)n1/N=C/C(Cl)=C/c1ccccc1 | 109 | · | 3 | 151*
COc1cccc(C(=O)Nc2ccc(-c3nnc(-c4ccco4)o3)cc2)c1 | 22 | · | 12 | 34
CCN=C1S/C(=C\c2ccc(-c3cccc(C(=O)O)c3)o2)C(=O)N1CC | -52* | · | 3 | -57
COc1ccc(C(=O)NCc2nnc(SCC(=O)N3CCc4ccccc43)n2C2CCCCC2)cc1 | 15 | · | 4 | 30
C=CCNC(=S)Nc1sc2c(c1C#N)CCCC2 | -54* | 6 | -4 | -62
